From PubChem BioAssay
Hits are enriched below; roughly 10% of the tested compounds scored in any of these assays.
ALOX12 inhib – 12-hLO (ALOX12) enzyme inhibition; Potency, µM (doses to about 57.1 µM), inactives show at the highest dose activity change, negative = inhibition, actives largely listed as inhibitors; P18054; purified 12-hLO, xylenol orange hydroperoxide absorbance; 150,000 tested, 0.12% active; active = well fitted inhibition curve with a large enough effect; inconclusive = small, poorly fitted or top-dose-only effect; also: potency is read from the fitted curve at half-maximal effect; nearly all actives have a fitted effect of over 55% in size
Target sequence (P18054 whole entry, looked up): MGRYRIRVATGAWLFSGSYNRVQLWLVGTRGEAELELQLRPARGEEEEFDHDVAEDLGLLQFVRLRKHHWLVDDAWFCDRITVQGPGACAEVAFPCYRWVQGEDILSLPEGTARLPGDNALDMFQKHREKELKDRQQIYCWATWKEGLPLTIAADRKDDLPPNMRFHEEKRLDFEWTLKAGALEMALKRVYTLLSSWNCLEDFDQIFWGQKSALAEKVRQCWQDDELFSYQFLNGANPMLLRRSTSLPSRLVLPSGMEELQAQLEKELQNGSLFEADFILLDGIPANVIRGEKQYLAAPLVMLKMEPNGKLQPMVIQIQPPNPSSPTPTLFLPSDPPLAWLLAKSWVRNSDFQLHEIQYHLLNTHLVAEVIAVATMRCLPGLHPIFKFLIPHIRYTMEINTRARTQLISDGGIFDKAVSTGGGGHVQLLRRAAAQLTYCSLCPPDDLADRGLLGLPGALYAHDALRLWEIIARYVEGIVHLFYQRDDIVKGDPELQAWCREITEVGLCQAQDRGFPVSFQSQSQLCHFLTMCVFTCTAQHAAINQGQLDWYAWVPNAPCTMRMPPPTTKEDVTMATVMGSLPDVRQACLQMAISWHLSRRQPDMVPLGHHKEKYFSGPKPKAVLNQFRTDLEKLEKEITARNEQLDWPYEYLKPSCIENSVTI
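150 nM 12hLO, 25 mM Hepes pH 7.0 + 0.01% Triton X-100; cpd preinc 15 min RT; 40 uM arachidonic acid, 30 min RT; Fe-XO 30 min; A573/A405 ratio as read-out.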
HPGD block – blocks human HPGD enzyme activity | P15428 | purified HPGD, NADH fluorescence kinetic, PGE2 substrate | Potency, µM, for inactives: top-dose activity change, negative = inhibition, hits mostly inhibitors | 150,000 tested, 4.3% active | AID 894; also: potency is read from the fitted curve at half-maximal effect
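NADH formation kinetics: reaction with 30 uM PGE2 and 1 mM NAD+ (final), 20 nM enzyme, Tris-HCl pH 8 with Tween 20, after 15 min compound preincubation at room temperature. Fluorescence change, last versus first of five reads.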
PNC assembly inh – inhibitors of perinucleolar compartment assembly; activity change (PNC), negative = inhibition, % at 10 µM; 140,000 tested, 3.1% active; AID 2417; PC3M PTB-GFP, PNC prevalence imaging, 16 h; stronger effect = lower value;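 active = readout at or below -70, meaning at least 70% loss of cells showing the perinucleolar compartment, a nuclear body marking cancer cells; inconclusive = readout between -30 and a set limit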;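 also: plate controls were DMSO wells for no effect and camptothecin positive control wells for full effect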
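PC3M cells stably expressing PTB-GFP, 750–1000 cells/well, treated 16 h at 37 °C with compound (23 nl of library stock), in duplicate. After paraformaldehyde fixation and Hoechst stain, imaged at 20x; PNC prevalence scored by image analysis.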
ALDH1A1 block – ALDH1A1 (human) enzyme inhibition | AID 1030 | Purified ALDH1A1, NADH fluorescence, propionaldehyde substrate | P00352 | Potency, µM (titrated, usually from 75.3 µM), without a hit: top-dose activity, negative = inhibition, hits mostly inhibitors | 220,000 tested, 7.3% active;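 also: potency is read from the fitted curve at half-maximal effect; plate controls were no enzyme wells and a reference inhibitor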
LMNA splice mod – modulators of lamin A splicing | 200,000 tested, 0.01% active | HeLa LMNA splicing GFP/RFP minigene ratio, 48 h | Potency, µM (top dose mostly 46.1 µM), inactives show top-dose ratio change, negative = inhibition, usual class: inhibitors; active = well fitted inhibition curve with a large enough effect in the signal ratio, with a control signal flat, not every such curve was filed as active; inconclusive = small, poorly fitted or top-dose-only effect, or effect the other way, or a change in a side signal; the % refers to the signal ratio; also: potency is read from the fitted curve at half-maximal effect
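S3 HeLa cells stably expressing lamin A-EGFP splicing minigene plus DsRed2, 600 cells/well, 48 h compound exposure at 37C. Laser-scanning cytometry; analysed as GFP (500-530 nm)/RFP (575-640 nm) total intensity ratio; 0.5% DMSO vehicle.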
* marks the source's active call; other numbers are inactive results; ? = inconclusive; . = not tested or not shown; [ ] = another dose, or the depositor's remark. Unless noted, calls follow the shape of the dose curve; as a rule, active = well fitted inhibition curve with a large enough effect (not every such curve was filed as active); inconclusive = small, poorly fitted or top-dose-only effect, or another doubt; inactive = no such curve, though single readings can be large or run the other way. Unless noted, % is scaled to controls: 0 for no effect and ±100 for the full control effect.

SMILES	ALOX12 inhib	HPGD block	PNC assembly inh	ALDH1A1 block	LMNA splice mod
COc1ccc(C)cc1NC(=O)C(=O)NCc1ccncc1	-3%	.	?	18µM*	?
COc1ccc(NC2=C(NCCO)C(=O)c3ccccc3C2=O)cc1	-9%	-18%	?	11µM*	?
CC(C)CCNC(=O)c1ccc(C2SCC(=O)N2Cc2ccco2)cc1 (configuration not stated)	-7%	?	-110*	?	-1%
COc1ccc(S(=O)(=O)N2CCC(C(N)=O)(N3CCCCC3)CC2)cc1	4%	-4%	?	18µM*	-14%
COc1cc(/C=N/NS(=O)(=O)c2ccccc2)ccc1OS(=O)(=O)c1ccc(C)cc1	2%	-19%	?	7.9µM*	-15%
CCc1cccc(NC(=O)c2cc(S(=O)(=O)N3CCCCCC3)cn2C)c1	.	.	.	.	16%[46 µM]
O=C(COc1ccccc1[N+](=O)[O-])c1ccccc1	.	.	.	2µM*	.
Cc1ccc(C(=O)OCn2nnc3ccccc3c2=O)cc1[N+](=O)[O-]	.	.	.	?	23%[9.22 µM]
CCN(CC)C(=O)CSc1nc(C)cc(-c2cccs2)c1C#N	0%	-28%	?	13µM*	0%
O=S(=O)(NC1CCCCC1Nc1ccc(Cl)cc1)c1ccccc1 (configuration not stated)	-5%	-2%	-17	14µM*	?
O=C(NCCN1CCc2ccccc2C1)C1CC(=O)N(C2CCCC2)C1 (configuration not stated)	0%	?	0	35µM*	12%
COc1ccc(NC(=O)N2CC3(CCN(C(=O)c4cc(C(F)(F)F)cc(C(F)(F)F)c4)CC3)C2)cc1	2%	-15%	.	?	.
COc1cc(NC(=S)Nc2cccc(C)n2)cc(OC)c1OC	.	.	.	5%	4%[46 µM]
Cc1ccc(-c2nc(N)sc2CC(=O)OCC(=O)NCCC(C)C)cc1	-10%	-22%	5	-2%	2%
O=C(CCc1n[nH]c(=O)[nH]c1=O)N1CCCCC1	1%	-19%	-15	4.5µM*	-5%
CCc1ccc2ncc3c(-c4ccc(C)cc4)nn(CC(=O)Nc4ccc(C)cc4)c3c2c1	.	.	.	.	0%[46 µM]
COc1ccc(-c2c3c([nH]c(=S)c2C#N)CCC3)cc1	-10%	10µM*	?	14µM*	-5%
O=C(Nc1nccs1)c1ccc(Br)o1	4%	25µM*	-100*	?	-8%
CCOc1cc(N2CCOCC2)c(OCC)cc1NC(=O)Cc1ccc(OC)c(OC)c1	-8%	-5%	-124*	-4%	?
COc1ccc(CC(=O)c2ccc(O)cc2O)cc1	-26%	25µM*	.	?	.
Cc1cc2c(N3CCCCC3C)ncnc2s1 (configuration not stated)	2%	-9%	?	2%	?
NC1(C(=O)O)CC(C(=O)O)C1 (configuration not stated)	0%	-2%	.	6%	.
CCCCN(CCCNC(=O)c1c(C)cc(=O)oc1C)c1ccccc1	-3%	-12%	-98*	22µM*	-14%
CCc1ccc(NC(=O)Cn2cnc3nc4c(cc3c2=O)CCCC4)cc1	.	.	.	.	20%[46 µM]
Cn1ccc(C(=O)N2CCCc3ccccc32)n1	-2%	2%	-14	13%	11%
SMILES	ALOX12 inhib	HPGD block	PNC assembly inh	ALDH1A1 block	LMNA splice mod
CCCCOC1(c2ccccc2)NC(=S)NN=C1c1ccccc1 (configuration not stated)	-25%	-5%	4	0.56µM*	-9%
CCCCCCCC1=Cc2ccccc2C(CC(C)=O)N1C(=O)OC (configuration not stated)	-3%[11.4 µM]	-8%	.	0%[13.5 µM]	-3%[9.22 µM]
COc1ccc(OC)c(-n2c(SCC(=O)Nc3cccc(S(N)(=O)=O)c3)nc3ccccc3c2=O)c1	.	.	.	-7%	.
CCCOc1ccc(/C=C2\SC(=S)N(CC3CCCO3)C2=O)cc1 (configuration not stated)	3%	-7%	26	6.3µM*	?
CCOCCc1nn2c(=O)cc(COC(=O)c3ccccc3NC(=O)C3CCCCC3)nc2s1	.	.	.	.	7%[46 µM]
CCOc1ccccc1OCC(=O)Nc1ccc(S(=O)(=O)N(C)C)cc1	-6%	-13%	-86*	-8%	14%
CC1(C)CC(=O)N(c2ccccc2)C1(C)O (configuration not stated)	2%	-13%	-86*	3%	-4%
Cc1cc(C)c2c(c1)[C@@H]1C=CC[C@@H]1[C@H](c1ccc(S(=O)(=O)N3CCOCC3)cc1)N2	0%	25µM*	-81*	25µM*	?
CCOC(=O)CC1C(=O)NCCN1c1nc2ccc(C)cn2c(=O)c1/C=C1\SC(=S)N(C(C)CC)C1=O (configuration not stated)	.	.	.	1.4µM*	.
CCOC(=O)N1CCN(C(=O)CSc2ccc3nnc(CCNC(=O)c4ccc(OC)cc4)n3n2)CC1	.	.	.	7.9µM*	19%[9.22 µM]
COCCn1c(SCC#N)nnc1-c1ccc(OC)cc1	-9%	-8%	-100*	4%	-13%
O=C(NCCCN1CCN(c2ccccc2F)CC1)c1sc2ncccc2c1-n1cccc1	.	.	.	.	-8%[46 µM]
Cc1nc(N2CCN(Cc3ccccc3)CC2)nc2c1C(=O)CC(c1ccco1)C2 (configuration not stated)	-4%	-18%	6	22µM*	?
CN(C)c1ccc(-c2noc(C3CCN(S(=O)(=O)c4cccc(Cl)c4)CC3)n2)cc1	-1%	?	32	?	?
C=CCC(CC=C)(NC(=O)c1cccc(C)c1)c1ccccc1	1%	-9%	50	-3%	-5%
CN(Cc1ccccc1)C(=O)c1nc(-c2ccc(Cl)cc2)n2c1CCCCC2	.	.	.	.	-10%[46 µM]
O=C(CN1CCN(C(=O)c2c(F)cccc2F)CC1)Nc1ccccc1F	6%	-2%	?	25µM*	-21%
CCCCn1c(/N=C/c2c[nH]c3ccccc23)nc2ccccc21	?	-18%	5	25µM*	6%
Nc1nnc(-c2ccc(F)cc2)s1	-8%	-17%	18	-9%	9%[0.0737 µM]
Cc1ccc2nc(SCC(=O)N3c4ccccc4CC3C)c(C)cc2c1 (configuration not stated)	4%	-28%	-7	25µM*	0%
N#CC1=C(N)NC(SCC(=O)Nc2ccccc2)=C(C#N)C12CCCCC2	-5%	-26%	-1	25µM*	-10%
O=C(CSC1=Nc2ccccc2N=C(c2ccc(F)cc2)C1)NCc1ccc(Cl)cc1	.	.	.	.	-3%[46 µM]
S=C(Nc1ccc2cn[nH]c2c1)Nc1ccc(Cl)cc1Cl	.	.	.	13µM*	-2%[46 µM]
O=C(C1CCN(S(=O)(=O)c2cccc3cccnc23)CC1)N1CCCC1	2%	-11%	39	6%	-2%
